Our source for the inhibition values is PubChem BioAssay AID2732 (Emory University Molecular Libraries Screening Center, 2010).

SMILES strings stand for the structures. Screen size: about 220,000 compounds; about 8,200 (3.7%) were called active. The list comes from a sample in which actives are over-represented; it also holds similar structures and randomly drawn compounds. Unmarked numbers belong to inactive results.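 How the source made its calls: active means compounds that reduced the stress-induced luciferase reporter signal by more than about 70% of percent inhibition (limit read from the data); inactive means the rest.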

The nature of this experiment: inhibitors of CHOP promoter induction, primary screen, cell-based, unfolded protein response, luciferase reporter (AID 2732).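 Further: 0% = tunicamycin plus vehicle and 100% = wells without tunicamycin.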 As to conditions: CHO-K1 CHOP-promoter luciferase, tunicamycin-induced, 15-18 h; at 10 µM; active compounds read high.
As for `Cc1ccccc1NC(=O)Cc1nnc(SCC(=O)N2CCN(c3ccccc3)CC2)n1C`, the inhibition is 26.1%.

In the case of `COCc1cc(=O)[nH]c(SC)n1`, the inhibition was -4.77%.

With `CN(C)c1nc(=Nc2cccc(Cl)c2)ss1`, the inhibition is 74.4% (active).

As to `CC(C)(C)NC(=O)NCc1ccco1`, the inhibition was 6.03%.

On to `CC1CC(=O)Nc2ccccc2N1S(=O)(=O)c1cccs1` (stereo unspecified), for which the inhibition is 4.64%.

On to `COc1ccc(C(=O)Nc2ccc(CN3CCOCC3)cc2)cc1`, for which the inhibition was -29.9%.

Take `CCc1ccccc1NC(=O)c1cccs1`: the inhibition is 39.1%.

With `COc1ccc(F)cc1S(=O)(=O)N1CCCCC1`, the inhibition is 10.6%.

Consider `O=C(CCC(=O)OCc1ccc(Cl)cc1)Nc1ccccc1`, for which the inhibition is 0.59%.

With `CCOC(=O)N1CCN(Cc2nc(N)nc(Nc3ccc(C)cc3)n2)CC1`, the inhibition was 30.1%.

Regarding `C=CCOc1ccc(/C=C2\SC(=S)N(CCC(=O)O)C2=O)cc1`, the inhibition was 88% (active).

Consider `COc1ccc(N=Nc2ccc(O)c(P(=O)(c3ccccc3)c3ccccc3)c2)cc1`, for which the inhibition is 2.83%.

Take `CC(=O)Nc1ccc(C(=O)CSc2nc3ccc(C)cc3[nH]2)cc1`: the inhibition is 37.2%.

For `CC(C)(C)C(=O)NNC(=O)c1ccc(Oc2cc(Cl)cc(Cl)c2)o1`, the inhibition is 1.32%.

Consider `CCOc1cc(/C=C(\C#N)c2nc(-c3cccs3)c(NC(C)=O)s2)ccc1O`, for which the inhibition is -1.5%.

On to `O=C(Cn1c(=O)n(Cc2ccco2)c(=O)c2ccccc21)NCC1CCCO1` (stereo unspecified), for which the inhibition is 19%.

With `Cc1onc(-c2ccccc2)c1C(=O)N=C(N)c1ccc(Cl)cc1`, the inhibition was 6.38%.

Take `Oc1c(Br)cccc1/C=N/Nc1c(F)c(F)c(F)c(F)c1F`: the inhibition is 89.8% (active).

With `Nc1nc(O)c(CC(=O)O)s1`, the inhibition is 9.65%.

In the case of `Cc1ccc(-c2c[n+](CC(=O)Nc3ccccc3)c3n2CCC3)cc1`, the inhibition is 16.6%.

For `COc1ccc(N(Cc2ccccc2)S(=O)(=O)c2cccc(C(=O)O)c2)cc1`, the inhibition was 3.03%.

`CCOc1cc(/C=N/O)cc(Br)c1OC`: the inhibition is 23.6%.

Regarding `CC(=O)Nc1ccc(S(=O)(=O)N2CCN(CCCOc3cc(C)ccc3C)CC2)cc1`, the inhibition was 71.1% (active).

With `O=C(O)c1cccnc1Sc1ncnc2sc3c(c12)CCC3`, the inhibition was -7.08%.

Take `Cc1cccc(C)c1OCC(O)CN1CCCCC1` (stereo unspecified): the inhibition is 10.2%.

Regarding `O=C(NC(=S)Nc1ccc2oc(=O)ccc2c1)c1ccc(-c2cccc(Cl)c2Cl)o1`, the inhibition is 80.2% (active).

As to `Cc1nn(Cc2ccc(Cl)c(Cl)c2)c(C)c1NC(=O)c1cc(C2CC2)on1`, the inhibition is 82.7% (active).

On to `CCNS(=O)(=O)c1ccc(NC(=O)Nc2cccc(OC)c2)cc1`, for which the inhibition was -10.9%.

Consider `CCOC(=O)CN(C(=O)COc1nc(C)cc(C)c1C#N)c1ccc(Cl)cc1`, for which the inhibition is 23.1%.

Take `O=C(Nc1cc(C(F)(F)F)ccc1Cl)c1cc(C2CC2)on1`: the inhibition was 67%.

Take `NC(=O)COc1ccc(C23CC4CC(CC(C4)C2)C3)cc1`: the inhibition is 103% (active).

For `Oc1ccc(N=Cc2sc3ccccc3c2Cl)cc1`, the inhibition was 81.8% (active).

On to `NNC(=O)c1cccc(COCC(F)(F)C(F)F)c1`, for which the inhibition is -3.75%.

In the case of `Cc1cc2ccccc2n1CCC(=O)O`, the inhibition was 6.98%.

For the molecule `Cn1nccc1NS(=O)(=O)c1ccc(F)cc1`, the inhibition is -5.82%.

Turning to `O=C1N/C(=N\N=C\c2ccco2)SC1Cc1ccc(F)cc1` (stereo unspecified), the inhibition was 2.81%.

For `Cc1nc(C(=O)N2CCCC(C(=O)c3ccc(Cl)cc3)C2)cs1` (stereo unspecified), the inhibition was -9.72%.

Regarding `O=C(CN1CCCCC1)Nc1ccccc1Cl`, the inhibition is 10.1%.

As to `O=c1[nH]nc(SCCS(=O)(=O)c2ccc(F)cc2)n1-c1ccccc1C(F)(F)F`, the inhibition is 10.5%.

As for `C=CCSc1nc(N)cc(=O)[nH]1`, the inhibition is 14.8%.

Regarding `S=c1nc2ccccc2c2nc(-c3cccnc3)[nH]n12`, the inhibition is -22.9%.

Regarding `Cc1ncn2cc(-c3ccc(Cl)cc3Cl)[nH]c(=O)c12`, the inhibition is 13.6%.

`O=c1c2c3c(sc2n(CCN2CCCC2)c(=O)n1Cc1ccccc1)CCCCC3`: the inhibition was 44.2%.

As to `COc1cccc(/C=N/Nc2ncc(C(F)(F)F)cc2Cl)c1O`, the inhibition is 46.9%.

As to `CCC(C)Sc1nc(C)nc2c1c(=O)n(C)c(=O)n2C` (stereo unspecified), the inhibition was 82.4% (active).

In the case of `CCc1ccc2nc3sc(C(=O)Nc4nnc(CC)s4)c(N)c3cc2c1`, the inhibition is 76.2% (active).

As to `O=S(=O)(c1ccc(NC(=S)NN=C(C2CC2)C2CC2)cc1)N1CCOCC1`, the inhibition was -4.48%.

`CNc1nnc(-c2ccco2)s1`: the inhibition is 7.19%.

Regarding `CCO[C@@H]1OC(C(=O)NC2CC2)=C[C@H](C)[C@H]1CCCO`, the inhibition was 0.64%.

For the molecule `Cc1ccc(S/C(=N\S(=O)(=O)c2ccc(Cl)cc2)c2ccccc2)cc1`, the inhibition is 85.7% (active).

Regarding `Cc1ccc(NC(=O)Nc2nnc(-c3ccncc3)s2)cc1`, the inhibition was 40.9%.

For `O=[N+]([O-])c1cccc(-c2nnc3c4ccccc4c4ccccc4n23)c1`, the inhibition was 96.5% (active).

For `COc1ccc(C(=O)N2CC3(C)CC2CC(C)(C)C3)cc1OC` (stereo unspecified), the inhibition was -6.24%.

In the case of `Cc1cc(NC(=O)CCC2COc3ccccc3O2)no1` (stereo unspecified), the inhibition is 7.18%.

On to `O=C(Nc1ncc2c(n1)CC(c1ccco1)CC2=O)c1ccc(Cl)cc1` (stereo unspecified), for which the inhibition was 33.8%.

As for `O=C(NCC(c1cccs1)N1CCOCC1)c1cc(-c2ccccn2)nc2ccccc12` (stereo unspecified), the inhibition is 7.03%.

With `Cc1ccc(C(=O)NNc2ncnc3ccccc23)cc1`, the inhibition is 3.67%.

Take `CC(=O)Nc1ccc(CC#N)cc1`: the inhibition was 18.1%.

On to `COc1ccc(Cl)cc1NC(=O)CCN1CCOCC1`, for which the inhibition was 5.05%.

As for `CCCc1ccc(-c2c(C)sc(NC(=O)c3ccnn3C)c2C#N)cc1`, the inhibition is 76.4% (active).

For `Cc1cccc(N(CC(=O)N=Nc2c(O)[nH]c3ccccc23)S(C)(=O)=O)c1C`, the inhibition is 27%.

`CCN1CCN(Cc2nc3c(c(=O)n(C)c(=O)n3C)n2CC(=O)c2ccccc2)CC1`: the inhibition is 6.1%.

As for `CC(C)(C)CN1C(=O)C(=O)NC[C@H]1Cc1cccc2ccccc12`, the inhibition was 16.9%.

Turning to `CSC1=N/C(=C\c2ccc3c(c2)OCO3)C(=O)S1`, the inhibition is 79.4% (active).

Regarding `Cc1nn(-c2ccccc2)c(=O)c2noc(C)c12`, the inhibition was 1.49%.

Turning to `O=C(NCc1cccnc1)C(=O)Nc1nc(-c2ccccc2)cs1`, the inhibition is 16.9%.

Turning to `COc1ccccc1CNC(=O)Cn1c(=O)oc2cc(Cl)ccc21`, the inhibition is 4.18%.

In the case of `COCCNc1nc(-c2ccccc2)nc2c1oc1ccccc12`, the inhibition was 37.1%.

As for `Cc1cc(C)cc(C(=O)NC(=S)Nc2ccc3[nH]c(=O)[nH]c3c2)c1`, the inhibition is 81.3% (active).

Regarding `C/C(=N\NC(=S)NCc1ccccc1)c1ccc(Cl)cc1`, the inhibition is 16.1%.

On to `Cc1ccc(-c2noc(CCC(N)=O)n2)cc1`, for which the inhibition is 10.7%.

In the case of `CC(C)COC(=O)n1c(=O)oc2ccc(S(=O)(=O)N3CCCCC3)cc21`, the inhibition is 11.3%.

In the case of `CCOC(=O)c1cnc(SCc2nc(N)nc(Nc3ccc(OC)cc3)n2)nc1N`, the inhibition is 27.6%.

Take `CC(C)(C)n1nnnc1C(c1ccc(F)cc1)N1CCN(Cc2ccc3c(c2)OCO3)CC1` (stereo unspecified): the inhibition was 16.3%.

Consider `C/C(=N/Nc1nc(-c2ccccc2)c(CC(=O)O)s1)c1ccccc1`, for which the inhibition is -18.2%.

As for `Cn1c(C(=O)O)ccc1S(=O)(=O)N(Cc1ccccc1)Cc1ccccc1`, the inhibition is 2.64%.

With `Brc1ccc(-c2n(-c3ccccn3)c3ccccc3[n+]2-c2ccccn2)cc1`, the inhibition was 24.6%.

Take `Nc1ccccc1Sc1ccc(C(F)(F)F)cc1[N+](=O)[O-]`: the inhibition was -6.84%.

For `CCC(=O)c1ccc(OCC(O)CN2CC(C)OC(C)C2)cc1` (stereo unspecified), the inhibition is -8.55%.

For the molecule `CC(CNS(=O)(=O)c1ccc(Br)cc1)CN(C)C` (stereo unspecified), the inhibition was 1.82%.

Consider `Cc1ccc2[nH]c(=O)c(-c3nc4c(C)cccn4c3NCc3ccco3)cc2c1`, for which the inhibition is 95.7% (active).

As for `CCc1cc(C(=O)OC)c(NC(=O)CC2Sc3ccc(C(F)(F)F)cc3NC2=O)s1` (stereo unspecified), the inhibition was 72.2% (active).

For `COc1ccc(Cn2c(O)c(/C=C3/C=CC=N3)c(=O)[nH]c2=O)cc1`, the inhibition was 1.57%.

For `COc1ccc2c(c1)C(C)=CC(C)(C)N2C(=O)Nc1ccccc1`, the inhibition is 7.45%.

As to `CC1CC(NC(=O)/C(C#N)=C/c2ccc[nH]2)CC(C)(C)C1` (stereo unspecified), the inhibition was -0.59%.

In the case of `CCOC(=O)c1cc(C)nc(S(C)(=O)=O)c1C#N`, the inhibition is -90.6%.

Take `O=C(Nc1ccc(F)cc1F)N1CCCN(CCOc2ccccc2)CC1`: the inhibition was -11%.

`CCOC(=O)N1CCN(C(=O)CSc2nc(C)nc3c2c(=O)n(C)c(=O)n3C)CC1`: the inhibition was 28.2%.

Regarding `CC1(C)Oc2ccc3ccc(=O)oc3c2/C(=C/NCCO)C1=O`, the inhibition is 7.95%.

Consider `NC(=O)C1(N2CCCCC2)CCN(C(=O)c2ccc(C#Cc3ccccc3)o2)CC1`, for which the inhibition was 78.8% (active).

For `O=C(Nc1ccc2ccccc2c1)Nc1ccc2snnc2c1`, the inhibition was 79.2% (active).

As to `CCCCN(CCCC)CC(O)Cn1c2ccccc2c(=O)c2ccccc21` (stereo unspecified), the inhibition was 11%.

With `CC(C)CCNC(=O)C1CCC(CNc2c(N3CCC(C)CC3)c(=O)c2=O)CC1` (stereo unspecified), the inhibition is 1.09%.

Take `c1ccc(-n2cccc2)c(N2CCCCC2)c1`: the inhibition is -6%.

On to `O=c1c(Cl)c(NCc2ccc(F)cc2Cl)cnn1C12CC3CC(CC(C3)C1)C2`, for which the inhibition is 78.6% (active).

Turning to `C=CCN(CC=C)S(=O)(=O)c1ccc(C(=O)Nc2sc3c(c2C(N)=O)CCCCC3)cc1`, the inhibition is 41%.

Regarding `CN=C1C=C/C(=N/N=c2\ccn(O)cc2C)C=C1C`, the inhibition was -15.3%.

As to `Cc1ccc(-c2nc(CS(=O)CC(=O)N3CCN(c4ncccn4)CC3)c(C)o2)cc1` (stereo unspecified), the inhibition was 44.5%.

Regarding `COC(=O)c1c(C)[nH]c(C(=O)/C=C/c2ccc(Cl)cc2)c1C`, the inhibition was 85% (active).

For `O=[N+]([O-])/C=C1\CCCCCN1`, the inhibition was -14.7%.

With `O=[N+]([O-])c1ccc(NCCCN2CCOCC2)c(Cl)c1`, the inhibition was 13%.

Broadly, the inhibition is the change of the read-out against control, counted positive when it falls.
